In assay [1] the test system is Plasmodium falciparum Sir2 (PF13_0152, Sir2A). Briefly: pfSir2 binders on small-molecule microarrays, primary screen, biochemical, small-molecule microarray, 635 nm fluorescence (AID 1098).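 Also: score merges spot fluorescence intensity with its signal-to-noise ratio.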 The conditions noted are these: small-molecule microarray binding, fluorescence 635 nm; higher = more signal.
Assay [2] can be described thus: small-molecule microarray binders of probe aDKK1, primary screen, biochemical, biotinylated probe, 635/667 nm fluorescence (AID 1099).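 Also: score merges 667nm spot fluorescence with signal to noise across triplicate slides; reference of the scale not given here.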 The settings on record: higher = more signal.
The nature of assay [3]: small-molecule microarray binders of probe aCHRDL2, primary screen, biochemical, biotinylated probe, 635/667 nm fluorescence (AID 1100). The conditions noted are these: higher = more signal.
The nature of assay [4]: splicing luciferase reporter signal modulators, primary screen, spliceosome inhibition project, cell-based, HEK293, splice +/- reporter (AID 1101).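 Also: HEK293 cells carrying a splicing-competent luciferase reporter gene; test concentration not given here.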 The settings on record: luminescence, 24 h, higher = more signal, called active from +8 up or from −8 down. For orientation: In a reporter assay the amount or activity of a reporter protein is the signal.
Assay [5] concerns the target Fibroblast growth factor 10 (Homo sapiens) (UniProt O15520). Briefly: FGF10 binders on small-molecule microarrays, primary screen, biochemical, small-molecule microarray, 635 nm fluorescence (AID 1102). The conditions noted are these: FGF10 binding, fluorescence 635 nm, higher = more signal.
For assay [6], the system named is glycogen synthase kinase-3 (GSK3A per assay name; protocol says GSK3B). Briefly: GSK3 binders on small-molecule microarrays, primary screen, biochemical, small-molecule microarray, 635 nm fluorescence, GSK3A (AID 1103). Also: the record names both GSK3A and GSK3B. The settings on record: small-molecule microarray binding, fluorescence 635 nm; higher = more signal.
Assay [7] deals with Epidermal growth factor receptor (Homo sapiens) (UniProt P00533). Nature of the assay: EGFR binders on small-molecule microarrays, primary screen, biochemical, small-molecule microarray, 635 nm fluorescence (AID 1104).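 Also: score merges 667 nm emission intensity with spot signal to noise over triplicate slides.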 The settings on record: EGFR binding, higher = more signal.
The target in assay [8] is Follistatin-related protein 3 (Homo sapiens) (UniProt O95633). Nature of the assay: FSTL3 binders on small-molecule microarrays, primary screen, biochemical, small-molecule microarray, 635 nm fluorescence (AID 1105).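 Also: score merges emission near 667 nm and signal to noise per printed spot across three slides.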 The conditions noted are these: FSTL3 binding, higher = more signal.
Assay [9] concerns the target Dickkopf-related protein 1 (Homo sapiens) (UniProt O94907). Nature of the assay: DKK1 binders on small-molecule microarrays, primary screen, biochemical, small-molecule microarray, 635 nm fluorescence scan (AID 1106).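 Also: score merges emission near 667 nm with signal to noise over three replicate slides.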 The conditions noted are these: DKK1 binding, higher = more signal.
Assay [10] concerns Inhibin beta A chain (activin A). Nature of the assay: INHBA (activin A) binders on microarrays, primary screen, biochemical, small-molecule microarray, 635 nm fluorescence scan (AID 1107).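 Also: mouse activin A protein probed at 4.33 µg/mL on printed slides; score merges bound-protein fluorescence near 667 nm with spot signal-to-noise.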 The conditions noted are these: small-molecule microarray binding, higher = more signal.

The structures appear in SMILES notation. Activity calls are given as the source filed them.

Sequence of Dickkopf-related protein 1 (Homo sapiens) (O94907 whole entry, looked up): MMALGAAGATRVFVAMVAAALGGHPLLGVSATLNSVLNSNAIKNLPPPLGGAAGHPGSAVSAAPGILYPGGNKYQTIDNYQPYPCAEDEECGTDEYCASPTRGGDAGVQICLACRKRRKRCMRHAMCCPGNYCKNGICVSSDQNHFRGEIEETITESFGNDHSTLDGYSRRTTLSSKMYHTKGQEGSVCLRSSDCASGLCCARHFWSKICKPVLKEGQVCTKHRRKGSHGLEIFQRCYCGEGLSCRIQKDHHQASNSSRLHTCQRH
Sequence of Follistatin-related protein 3 (Homo sapiens) (O95633 whole entry, looked up): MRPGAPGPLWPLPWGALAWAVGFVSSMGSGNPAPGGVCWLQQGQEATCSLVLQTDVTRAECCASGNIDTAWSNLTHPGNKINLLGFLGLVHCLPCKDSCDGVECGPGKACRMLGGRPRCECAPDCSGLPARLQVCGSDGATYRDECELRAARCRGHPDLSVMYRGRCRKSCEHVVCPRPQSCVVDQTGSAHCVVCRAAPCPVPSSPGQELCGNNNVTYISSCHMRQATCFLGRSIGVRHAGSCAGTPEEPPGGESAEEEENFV
Sequence of Fibroblast growth factor 10 (Homo sapiens) (O15520 whole entry, looked up): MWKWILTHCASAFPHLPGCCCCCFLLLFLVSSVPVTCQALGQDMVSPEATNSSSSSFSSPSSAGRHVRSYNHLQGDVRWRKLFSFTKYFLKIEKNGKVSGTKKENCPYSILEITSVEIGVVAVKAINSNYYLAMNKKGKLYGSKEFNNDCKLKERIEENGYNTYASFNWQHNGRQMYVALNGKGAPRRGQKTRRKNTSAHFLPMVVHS
Sequence of Epidermal growth factor receptor (Homo sapiens) (P00533 whole entry, looked up): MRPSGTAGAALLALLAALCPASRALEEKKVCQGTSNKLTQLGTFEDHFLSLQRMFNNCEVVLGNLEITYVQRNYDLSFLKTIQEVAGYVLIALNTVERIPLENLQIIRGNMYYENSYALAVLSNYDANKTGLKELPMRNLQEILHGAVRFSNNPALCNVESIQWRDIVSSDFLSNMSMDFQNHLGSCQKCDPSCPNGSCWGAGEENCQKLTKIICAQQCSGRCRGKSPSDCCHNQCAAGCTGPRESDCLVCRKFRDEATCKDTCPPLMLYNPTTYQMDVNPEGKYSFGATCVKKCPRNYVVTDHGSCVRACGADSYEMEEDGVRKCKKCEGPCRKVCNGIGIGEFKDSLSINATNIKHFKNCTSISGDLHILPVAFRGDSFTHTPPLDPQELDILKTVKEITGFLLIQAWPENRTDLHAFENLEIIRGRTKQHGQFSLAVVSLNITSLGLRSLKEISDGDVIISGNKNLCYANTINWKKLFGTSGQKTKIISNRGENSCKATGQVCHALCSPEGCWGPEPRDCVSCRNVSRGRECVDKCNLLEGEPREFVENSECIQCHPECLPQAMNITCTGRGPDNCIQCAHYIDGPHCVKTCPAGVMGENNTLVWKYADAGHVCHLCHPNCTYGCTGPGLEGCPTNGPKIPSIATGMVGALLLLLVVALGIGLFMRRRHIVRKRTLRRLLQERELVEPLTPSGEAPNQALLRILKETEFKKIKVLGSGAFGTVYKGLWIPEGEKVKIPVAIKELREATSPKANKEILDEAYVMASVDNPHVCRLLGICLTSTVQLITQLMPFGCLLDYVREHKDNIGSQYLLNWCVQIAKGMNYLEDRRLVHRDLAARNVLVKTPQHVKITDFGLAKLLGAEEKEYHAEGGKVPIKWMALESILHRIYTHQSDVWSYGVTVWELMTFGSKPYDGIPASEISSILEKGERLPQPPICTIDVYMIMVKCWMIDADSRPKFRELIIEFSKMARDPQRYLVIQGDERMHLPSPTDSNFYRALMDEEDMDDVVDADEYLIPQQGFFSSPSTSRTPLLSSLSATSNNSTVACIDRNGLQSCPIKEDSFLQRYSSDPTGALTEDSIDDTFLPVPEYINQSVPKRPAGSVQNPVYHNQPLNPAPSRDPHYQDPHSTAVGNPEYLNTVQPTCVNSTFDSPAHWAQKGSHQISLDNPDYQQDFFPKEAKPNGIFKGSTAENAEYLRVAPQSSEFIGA

In the case of `COCCOC(=O)N1C(=O)[C@@]2(c3ccccc31)[C@H](c1ccc(O)cc1)N1[C@H](c3ccccc3)[C@H](c3ccccc3)OC(=O)[C@H]1[C@@H]2C(=O)N1CCN(c2ncccn2)CC1`, the composite z-score is 1.45 in assay [1]; 0.0484 in assay [2]; 0.419 in [3]; 1.04 in [5]; 1.11 in assay [6]; 0.194 in [7]. Besides, the composite z-score in assay [8] stood at 0.466; in assay [9], 0.259; in assay [10], 0.922. The z-score in assay [4] is -0.225 (inactive).
As to `C=CC[C@@H](OC(=O)Nc1ccc(SC)cc1)c1ccc(O)c(F)c1`, the composite z-score in assay [1] is 0.522; in assay [2], 0.0488; in assay [3] it was 0.404; in [5], 0.214; in assay [6], -0.0142; in [7], -0.361. Besides, the composite z-score in assay [8] amounted to 0.155; in assay [9], 0.183; in assay [10], 0.77. The z-score in [4] was -1.79 (inactive).
Consider `COc1cc2c(cc1O)C(C1CC1)N(Cc1cccc(OC(F)(F)F)c1)CC2` (stereo not given), for which the composite z-score in assay [1] was -0.102; in assay [2], 0.149; in [3], 0.542; in [5], -0.293; in assay [6], -0.567; in [7] it was -0.881. Also, the figures for the composite z-score in [8], in assay [9] and in [10] were -0.0671, -0.248 and 1.45, respectively. Besides, in [4], the z-score was 0.654 (inactive).
With `O=C1C[C@]2(c3ccc([N+](=O)[O-])cc3)C(=O)N(C3CC3)c3cc(CO)ccc3[C@H]2N1CC12CC3CC(CC(C3)C1)C2`, the composite z-score was 0.437 in assay [1]; -0.105 in assay [2]; 0.617 in assay [3]; -0.511 in [5]; -0.393 in [6]; -0.951 in [7]. Besides, the composite z-score in [8] is -0.924; in assay [9], -0.769; in assay [10], -0.383. Further, the z-score in assay [4] is -0.922 (inactive).
For `CC(C)C[C@@H]1NC(=O)[C@@H]2C[C@H](C(=O)NCCCCCCN)[C@H](c3cccc(OCCO)c3)N2C1=O`, the composite z-score turned out to be 1.55 in assay [1]; 0.286 in assay [2]; 0.532 in assay [3]; 1.13 in [5]; 0.712 in assay [6]; 0.0515 in assay [7]. Moreover, the values for the composite z-score in assay [8], in [9] and in assay [10] were 1.08, 0.236 and 0.775, respectively. In addition, in assay [4], the z-score was 0.138 (inactive).
As for `COc1cc2c(cc1O)C(c1ccc(CN3CCCC3)cc1)N(Cc1cc3c(cc1Br)OCO3)CC2` (stereo not given), the composite z-score in [1] is -0.115; in assay [2], -0.106; in assay [3] it was -0.097; in assay [5], 0.41; in [6], -0.237; in [7] it was -0.186. For the same compound, the values for the composite z-score in [8], in [9] and in [10] were 0.583, -0.367 and 0.992, respectively. The z-score in assay [4] was 0.373 (inactive).
Consider `COc1ccc([Si](C)(C)[C@@H]2[C@@H](CCO)O[C@]3(C(=O)N(Cc4ccccc4)c4ccc(NC(=O)[C@H](C)O)cc43)[C@H]2C)cc1`, for which the composite z-score in assay [1] is 0.728; in assay [2] it was -0.106; in assay [3], -0.147; in assay [5] it was 0.867; in assay [6] it was 1.29; in [7], 0.778. In addition, the composite z-score in assay [8] was 1.14; in [9], 0.43; in assay [10], -0.159. In addition, the z-score in assay [4] is -1.75 (inactive).
With `[N-]=[N+]=Nc1ccccc1[C@H]1OC(c2ccc(OCCCO)cc2)=N[C@@]1(Cc1ccccc1)C(=O)NCCN1CCOCC1`, the composite z-score in [1] stood at 1.59; in assay [2], 1.34; in assay [3], 1.29; in assay [5], 1.3; in [6], 1.28; in [7], 0.81. Further, the composite z-score in assay [8] stood at 1.37; in assay [9], 0.196; in [10], 1.13. Also, the z-score in assay [4] was -1.01 (inactive).
Turning to `CCCN1C(=O)[C@]2(Cc3ccccc31)N=C(c1ccc(OCCCO)cc1)O[C@@H]2c1ccccc1`, the composite z-score in [1] is 1.07; in [2], 0.0194; in assay [3], 0.865; in assay [5], 0.592; in [6] it was 1.26; in [7] it was -0.489. In addition, the figures for the composite z-score in [8], in [9] and in assay [10] were 0.515, -0.303 and 0.72, respectively. Further, in assay [4], the z-score was -0.898 (inactive).
As to `CC(C)(C)OC(=O)CC[C@@]1(C(=O)NCC(O)CO)N=C(c2ccc(OCCCO)cc2)O[C@@H]1c1ccccc1CN=[N+]=[N-]` (stereo not given in full), the composite z-score in assay [1] is 0.552; in [2], 0.726; in assay [3], 0.918; in [5], 0.364; in assay [6] it was 0.706; in assay [7], -0.0699. The results for the composite z-score in assay [8], in assay [9] and in assay [10] were 0.335, -0.39 and 0.349, respectively. For the same compound, in assay [4], the z-score was -0.0605 (inactive).
For `O=C1O[C@@H](c2ccccc2)[C@@H](c2ccccc2)N2[C@@H](c3ccc(O)cc3)[C@]3(C(=O)Nc4ccc(C#CCCO)cc43)[C@@H](C(=O)N3CCN(c4ncccn4)CC3)[C@H]12`, the composite z-score in [1] was 1.64; in [2], -1.25; in assay [3], -1.14; in assay [5], 1.4; in assay [6], 1.29; in assay [7], 0.103. Further, the results for the composite z-score in [8], in [9] and in [10] were 0.89, -0.0103 and -0.0153, respectively. In addition, the z-score in assay [4] is -0.116 (inactive).
`CC(=O)NCCCC[C@@H]1NC(=O)[C@@H]2C[C@H](C(=O)NCCCCCN)[C@H](c3cccc(OCCO)c3)N2C1=O`: the composite z-score in assay [1] was 1.05; in assay [2] it was 0.681; in assay [3], 0.0358; in assay [5], 1.24; in assay [6], 0.533; in [7], 0.504. Further, the values for the composite z-score in assay [8], in [9] and in [10] were 1.33, 0.823 and 0.488, respectively. The z-score in [4] was -1.29 (inactive).
Turning to `CCCCCN1CC=CC23O[C@@H]4/C=C\CCCOC(=O)C4[C@H]2C(=O)N(C(C)CO)[C@@H]3C1=O` (stereo not given in full), the composite z-score is 2.01 in assay [1]; -0.339 in [2]; 0.525 in [3]; -1.43 in assay [5]; -1 in [6]; -1.07 in assay [7]. For the same compound, the composite z-score was -0.706 in assay [8], -0.964 in assay [9] and -0.57 in assay [10]. Also, in assay [4], the z-score was 0.1 (inactive).
Regarding `Cc1ccc(S[C@]2(C(=O)NCc3ccccc3)CC(=O)N(C3CCCCC3)[C@@H]2c2ccc(CO)cc2I)cc1`, the composite z-score is 1.25 in assay [1]; -0.0018 in assay [2]; 0.379 in assay [3]; 0.861 in assay [5]; 0.1 in assay [6]; -0.104 in assay [7]. In addition, the composite z-score in assay [8] was 0.226; in assay [9], -0.358; in [10], -0.0734. The z-score in assay [4] was -1.49 (inactive).
On to `COc1ccc([Si](C)(C)[C@H]2[C@H](CC(=O)N(CCO)Cc3ccccc3)O[C@@]3(C(=O)N(C)c4c(Br)cc(C)cc43)[C@@H]2C)cc1`, for which the composite z-score in assay [1] is 0.827; in [2], -0.0876; in assay [3], -0.356; in [5] it was 0.968; in assay [6], 0.691; in [7], 1.19. Moreover, the composite z-score in assay [8] came out at 1.18; in assay [9], 0.766; in [10], 0.611. The z-score in assay [4] was -1.34 (inactive).
For the compound `CCCCCCCCCC(O)C1C=CC2C(=O)N(c3ccccc3)C(=O)C2N1Nc1cc(OC)c(OC)c(OC)c1` (stereo not given), the composite z-score in assay [1] was 1.04; in assay [2], -0.0249; in [3], 0.662; in assay [5] it was -0.4; in assay [6], -0.214; in [7], -0.381. The composite z-score is -0.246 in assay [8], -1.12 in [9] and 0.655 in assay [10]. The z-score in assay [4] was -0.901 (inactive).

The record behind these values is PubChem BioAssay.
